Drawing on the supplement of paper PMC8285479, this text covers normalised cell viability for 25 compounds.

Values joined by “and” are separate entries in the source; they are usually repeats but may differ in a detail not shown here. Equal values may be shown once. Where a name gives a salt, the structure may show the parent alone. ± gives the standard deviation of the averaged measurements. The full ranking holds about 1,900 compounds; the median of “normalised cell viability (NPI; 0 = phenylarsine oxide control, 1 = DMSO control)” is about 1, and the lowest 2% start at about 0.039. Shown is part of a subset that was picked to be rich in the lowest values.

This experiment relates to NCI-H1944. Nature of the experiment: normalised cell viability (NPI; 0 = phenylarsine oxide control, 1 = DMSO control) (fraction of DMSO control); NCI-H1944 is a non-small cell lung cancer line; higher = more viable cells (less compound toxicity). The following applies: 6 days.
Where [1] appears, read: glucocorticoid arm: hydrocortisone 2.75 uM co-treatment, compound 1 µM.
The mark [2] stands for this setting: glucocorticoid arm: hydrocortisone 2.75 uM co-treatment, compound 5 µM.
The mark [3] stands for this setting: glucocorticoid arm: hydrocortisone 2.75 uM pre-treated 2 days and continued, compound 1 µM.
Where [4] appears, read: glucocorticoid arm: hydrocortisone 2.75 uM pre-treated 2 days and continued, compound 5 µM.
[5] abbreviates: glucocorticoid arm: vehicle, compound 1 µM.
Where [6] appears, read: glucocorticoid arm: vehicle, compound 5 µM.
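Also: CTB read-out in 384-well plates, triplicate wells, NPI normalised per plate against 1 µM phenylarsine oxide (0) and 0.1% DMSO (1) controls.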

For the compound `CN(C)CCCCSC(=N)N`, the normalised cell viability was 1.001 ± 0.0081 under setting [1]; 1.01 ± 0.011 under setting [2]; 1.02 ± 0.026 under setting [3]; 1.02 ± 0.011 under setting [4]; 0.9953 ± 0.0064 under setting [5]; 0.9883 ± 0.005 under setting [6].
As for `O=C(CCCCCCNC(=O)c1cnc(N(c2ccccc2)c2ccccc2)nc1)NO`, the normalised cell viability is, setting by setting: under setting [1], 0.9803 ± 0.0098; under setting [2], 0.922 ± 0.018; under setting [3], 0.996 ± 0.021; under setting [4], 0.9343 ± 0.0021; under setting [5], 1.01 ± 0.01; under setting [6], 0.9873 ± 0.0071.
Regarding `O=C(CCCCCCC(=O)NO)NO` [Suberoyl bis-hydroxamic acid], the normalised cell viability by setting is: under setting [1], 0.958 ± 0.024; under setting [2], 0.833 ± 0.053; under setting [3], 0.968 ± 0.021; under setting [4], 0.868 ± 0.04; under setting [5], 1.005 ± 0.0057; under setting [6], 0.9962 ± 0.0093.
Turning to `O=C(CCCCCCNC(=O)c1cnc(N(c2ccccc2)c2ccccc2)nc1)NO` [Rocilinostat (ACY-1215)], the normalised cell viability is, setting by setting: under setting [1], 0.9393 ± 0.0064; under setting [2], 0.966 ± 0.011; under setting [3], 0.944 ± 0.015; under setting [4], 0.945 ± 0.018; under setting [5], 0.9923 ± 0.0021; under setting [6], 0.918 ± 0.0096.
With `NC(=S)c1ccc[n+]([C@@H]2O[C@@H](COP(=O)([O-])OP(=O)(O)OC[C@H]3O[C@@H](n4cnc5c(N)ncnc54)C(OP(=O)(O)O)[C@H]3O)C(O)C2O)c1` (stereo partly specified) [Thio-NADP sodium], the normalised cell viability by setting is: under setting [1], 1.013 ± 0.0058; under setting [2], 1.01 ± 0.026; under setting [3], 1.03 ± 0.021; under setting [4], 0.998 ± 0.013; under setting [5], 1.013 ± 0.0058; under setting [6], 1.013 ± 0.0058.
As for `CC(C)c1cc(-c2ccc(F)c3ccccc23)nc(N)n1`, the normalised cell viability stood at 0.9813 ± 0.0081 under setting [1]; 0.9787 ± 0.005 under setting [2]; 0.991 ± 0.018 under setting [3]; 0.993 ± 0.013 under setting [4]; 0.984 ± 0.025 under setting [5]; 1.001 ± 0.0079 under setting [6].
With `CNCc1ccc(C)c(NC(=O)c2ccc(Nc3nc(-c4ccccc4)c4ccccc4n3)cc2)c1`, the normalised cell viability was 0.965 ± 0.017 under setting [1]; 0.939 ± 0.017 under setting [2]; 0.9953 ± 0.0021 under setting [3]; 0.959 ± 0.015 under setting [4]; 0.991 ± 0.0027 under setting [5]; 0.988 ± 0.011 under setting [6].
For `Cc1cc(Nc2ccc(NC(=O)c3ccc(Nc4ccnc5ccccc45)cc3)cc2)nc(N)n1`, the normalised cell viability is 0.99 ± 0.017 under setting [1]; -0.000696 ± 0.0048 under setting [2]; 0.9783 ± 0.0035 under setting [3]; 0.492 ± 0.5 under setting [4]; 1.006 ± 0.0075 under setting [5]; 0.000819 ± 0.0006 under setting [6].
As for `COc1ccc(Cl)cc1NC(=O)Nc1cc(C)nc2ccccc12`, the normalised cell viability is, setting by setting: under setting [1], 1.01 and 1.02; under setting [5], 1 and 1.01.
For the compound `O=C(O)C=C1CCCc2ccccc2C1O` (stereo unspecified), the normalised cell viability was 0.987 ± 0.012 under setting [1]; 0.948 ± 0.026 under setting [2]; 0.987 ± 0.02 under setting [3]; 0.994 ± 0.044 under setting [4]; 0.983 ± 0.0069 under setting [5]; 0.987 ± 0.01 under setting [6].
For `Cc1cc(Cn2cnc3c2C[C@@H](C(=O)O)N(C(=O)C(c2ccccc2)c2ccccc2)C3)ccc1N`, the normalised cell viability is, setting by setting: under setting [1], 1.03 ± 0.01; under setting [2], 1.01 ± 0.022; under setting [3], 1.023 ± 0.0058; under setting [4], 1.01 ± 0.014; under setting [5], 1.027 ± 0.0058; under setting [6], 1.02.
Turning to `Cc1cc2c(cc1Cl)N(C(=O)Nc1cccc3ncccc13)CC2`, the normalised cell viability runs as follows: under setting [1], 0.985 ± 0.011; under setting [2], 0.965 ± 0.015; under setting [3], 1 ± 0.016; under setting [4], 1.03 ± 0.084; under setting [5], 0.9793 ± 0.0086; under setting [6], 0.992 ± 0.007.
Consider `COc1cc2c(cc1C(F)(F)F)N(C(=O)Nc1cc(F)cc(-c3cccnc3)c1)CC2`, for which the normalised cell viability is 0.994 ± 0.017 under setting [1]; 0.0391 ± 0.01 under setting [2]; 1.02 ± 0.01 under setting [3]; 0.903 ± 0.021 under setting [4]; 0.974 ± 0.028 under setting [5]; 0.00107 ± 0.00012 under setting [6].
`Cn1ccc2cc3c(cc21)CCN3C(=O)Nc1cccnc1`: the normalised cell viability is 1.02 ± 0.011 under setting [1]; 1.01 ± 0.018 under setting [2]; 1.05 ± 0.021 under setting [3]; 1.02 ± 0.017 under setting [4]; 1.03 ± 0.011 under setting [5]; 1.01 ± 0.01 under setting [6].
In the case of `COc1ccc2cc(-c3nc(-c4ccc([S+](C)[O-])cc4)[nH]c3-c3ccncc3)ccc2c1` (stereo unspecified) [Tie2 kinase inhibitor], the normalised cell viability reads like this: under setting [1], 1 ± 0.016; under setting [2], 1.002 ± 0.0072; under setting [3], 0.992 ± 0.0087; under setting [4], 1 ± 0.018; under setting [5], 0.997 ± 0.0017; under setting [6], 0.9943 ± 0.0098.
In the case of `CN1CCc2c(c3ccccc3n2Cc2ccc(C(=O)NO)cc2)C1` [Tubastatin A], the normalised cell viability stood at 0.984 ± 0.013 under setting [1]; 0.983 ± 0.026 under setting [2]; 0.983 ± 0.023 under setting [3]; 1.01 ± 0.023 under setting [4]; 0.991 ± 0.011 under setting [5]; 0.9927 ± 0.0063 under setting [6].
In the case of `CN1CCc2c(c3ccccc3n2Cc2ccc(C(=O)NO)cc2)C1` [Tubastatin A HCl], the normalised cell viability was 0.9623 ± 0.0086 under setting [1]; 0.859 ± 0.016 under setting [2]; 0.967 ± 0.0035 under setting [3]; 0.913 ± 0.025 under setting [4]; 0.999 ± 0.01 under setting [5]; 0.9903 ± 0.0042 under setting [6].
As for `Cn1cc(C(=O)OCC2CCN(CCNS(C)(=O)=O)CC2)c2ccccc21`, the normalised cell viability under setting [1] was 1.01 ± 0.01; the normalised cell viability under setting [2] was 0.997 ± 0.014; the normalised cell viability under setting [3] was 1.02 ± 0.011; the normalised cell viability under setting [4] was determined as 1.03 ± 0.014; the normalised cell viability under setting [5] is 1.017 ± 0.0058; the normalised cell viability under setting [6] is 1.023 ± 0.0058.
With `NS(=O)(=O)c1cc(C(=O)O)c(NCc2ccco2)cc1Cl` [Furosemide], the normalised cell viability worked out at 1.002 ± 0.0076 under setting [1]; 0.9983 ± 0.0029 under setting [2]; 0.999 ± 0.011 under setting [3]; 0.995 ± 0.015 under setting [4]; 0.984 ± 0.002 under setting [5]; 0.9897 ± 0.0047 under setting [6].
`OCC1OC(n2cnc3c(NCCc4ccccc4)ncnc32)C(O)C1O` (stereo unspecified) [N6-2-Phenylethyladenosine]: the normalised cell viability runs as follows: under setting [1], 1.006 ± 0.0069; under setting [2], 0.9327 ± 0.0083; under setting [3], 0.852 ± 0.27; under setting [4], 1 ± 0.017; under setting [5], 0.993 ± 0.0062; under setting [6], 1 ± 0.017.
In the case of `N=C(N)NCCCCNC(=N)N` [Arcaine sulfate], the normalised cell viability was determined as 0.987 ± 0.012 under setting [1]; 0.994 ± 0.033 under setting [2]; 0.993 ± 0.0066 under setting [3]; 1.01 ± 0.038 under setting [4]; 0.987 ± 0.013 under setting [5]; 0.9957 ± 0.0045 under setting [6].
For `C=C1C(=O)O[C@@H](CCC)[C@@H]1C(=O)O` [Butyrolactone 3], the normalised cell viability runs as follows: under setting [1], 1 ± 0.013; under setting [2], 1.02 ± 0.015; under setting [3], 0.998 ± 0.013; under setting [4], 1.017 ± 0.0082; under setting [5], 0.996 ± 0.0046; under setting [6], 1.001 ± 0.0075.
In the case of `CCN(CC)Cc1ccc2cc(COC(=O)Nc3ccc(C(=O)NO)cc3)ccc2c1` [Givinostat (ITF2357)], the normalised cell viability stood at 0.726 ± 0.049 under setting [1]; 0.00151 ± 0.0022 under setting [2]; 1 ± 0.018 under setting [3]; 0.0193 ± 0.0045 under setting [4]; 0.139 ± 0.006 under setting [5]; 0.000221 ± 0.0011 under setting [6].
For `COc1ccc(Cn2ccc3ccc(C(=O)NO)cc32)cc1`, the normalised cell viability reads like this: under setting [1], 0.959 ± 0.041; under setting [2], 1.01 ± 0.029; under setting [3], 0.923 ± 0.12; under setting [4], 1.04 ± 0.04; under setting [5], 0.9977 ± 0.004; under setting [6], 1.002 ± 0.0076.
In the case of `CCN(CC)CCNC(=O)c1ccc(NC(C)=O)cc1` [N-Acetylprocainamide hydrochloride], the normalised cell viability under setting [1] is 0.9787 ± 0.0049; the normalised cell viability under setting [2] is 0.974 ± 0.0099; the normalised cell viability under setting [3] was found to be 0.9943 ± 0.0067; the normalised cell viability under setting [4] is 0.977 ± 0.027; the normalised cell viability under setting [5] amounted to 0.9883 ± 0.0038; the normalised cell viability under setting [6] turned out to be 0.9807 ± 0.0087.
